Measured values from PubChem BioAssay (EPA / NIEHS).
Results filed as inconclusive are left out. Activity calls are given as the source filed them. Rule for the calls, unless noted: active = hit-call score of the fitted dose curve at least 0.9, where 1 is the maximum; inactive = score below 0.9.

How the values were obtained:
[1] = target: human Vitamin D Receptor (VDR), VDR (gene 7421) (UniProt P11473); test: ATG_VDR_TRANS: Attagene TRANS-FACTORIAL HepG2 Assay for human Vitamin D Receptor (VDR) (AID 2283022; active = hit-call score of the fitted dose curve at least 0.9, where 1 is the maximum)
Sequence of human Vitamin D Receptor (VDR), VDR (gene 7421) (P11473 whole entry, looked up, the tested form may be a part): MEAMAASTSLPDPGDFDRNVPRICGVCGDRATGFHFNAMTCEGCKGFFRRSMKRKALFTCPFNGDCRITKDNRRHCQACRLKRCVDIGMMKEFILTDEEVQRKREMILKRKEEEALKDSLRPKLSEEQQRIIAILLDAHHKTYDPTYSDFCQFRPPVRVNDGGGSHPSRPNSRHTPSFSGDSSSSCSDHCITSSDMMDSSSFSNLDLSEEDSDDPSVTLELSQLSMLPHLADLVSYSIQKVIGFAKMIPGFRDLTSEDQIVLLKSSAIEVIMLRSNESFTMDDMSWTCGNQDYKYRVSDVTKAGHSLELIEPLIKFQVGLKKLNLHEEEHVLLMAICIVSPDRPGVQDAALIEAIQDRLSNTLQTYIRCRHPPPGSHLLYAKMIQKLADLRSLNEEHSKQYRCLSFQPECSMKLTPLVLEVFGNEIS
In short: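 Transactivation by an exogenous VDR-Gal4 chimera in transiently transfected HepG2 cells was measured as reporter transcript level 24 hours after chemical treatment. RT-PCR products were analysed by capillary electrophoresis and fitted in the positive direction relative to DMSO.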

[2] = read-out: E-selectin (Homo sapiens) (UniProt P16581); test: BSK_3C_Eselectin: BioMAP Diversity Plus: 3C Assay for Eselectin Biomarker Activity (AID 2283015); conditions: primary human endothelial cells (HUVEC); actives raise or lower the signal;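 for outcome: cell surface E-selectin protein quantified by ELISA 24 h after dosing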
In short: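 E-selectin ELISA readout, fitted bidirectionally relative to DMSO, taken 24 h post-dosing in HUVEC cultures of the 3C system. Overt cytotoxicity tracked with sulforhodamine B staining of parallel wells.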

[3] = read-out: Interleukin-1 alpha (IL1a), IL1A (gene 3552); test: BSK_BE3C_IL1a: BioMAP Diversity Plus: BE3C Assay for Interleukin-1 alpha (IL1a) Biomarker Activity (AID 2283016); conditions: primary human bronchial epithelial cells; actives raise or lower the signal
In short: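 Human primary bronchial epithelial cells (BE3C system) were dosed with compound and IL-1a measured by ELISA 24 h later. Activity was fitted bidirectionally against DMSO baseline; cytotoxicity was tracked in parallel cultures by SRB total-protein staining.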

[4] = read-out: Monocyte Chemoattractant Protein-1 (MCP1), CCL2 (gene 6347); test: BSK_3C_MCP1: BioMAP Diversity Plus: 3C Assay for Monocyte Chemoattractant Protein-1 (MCP1) Biomarker Activity (AID 2283017); conditions: primary human endothelial cells (HUVEC); actives raise or lower the signal
In short: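 MCP-1 was measured by ELISA 24 h after dosing in primary HUVEC 3C cultures and fitted in both directions relative to DMSO; cytotoxicity was checked by SRB total-protein staining in parallel wells.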

[5] = read-out: Monocyte Chemoattractant Protein-1 (MCP1), CCL2 (gene 6347); test: BSK_4H_MCP1: BioMAP Diversity Plus: 4H Assay for Monocyte Chemoattractant Protein-1 (MCP1) Biomarker Activity (AID 2283018); conditions: primary human endothelial cells (HUVEC); actives raise or lower the signal
In short: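 Human umbilical vein endothelial cells (4H system) dosed with chemical; MCP-1 measured by ELISA 24 h after dosing. Bidirectional curve fitting against DMSO negative control as baseline; parallel SRB total-protein staining tracks overt cytotoxicity.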

[6] = read-out: Human Leukocyte Antigen - DR isotype (HLADR), HLA-DRA (gene 3122); test: BSK_3C_HLADR: BioMAP Diversity Plus: 3C Assay for Human Leukocyte Antigen - DR isotype (HLADR) Biomarker Activity (AID 2283019); conditions: primary human endothelial cells (HUVEC); actives raise or lower the signal;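 for outcome: ELISA of cell-surface HLA-DR on HUVEC 24 h after dosing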
In short: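 Bidirectional fitting against DMSO was applied to the HLA-DR ELISA signal from human umbilical vein endothelial cells, 24 h post-dose. Cytotoxicity came from parallel SRB total-protein staining; 3C proliferation was counted by SRB at 48 h.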

[7] = read-out: Monokine induced gamma interferon (MIG), CXCL9 (gene 4283); test: BSK_3C_MIG: BioMAP Diversity Plus: 3C Assay for Monokine induced gamma interferon (MIG) Biomarker Activity (AID 2283021); conditions: primary human endothelial cells (HUVEC); actives raise or lower the signal;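 for AC50: MIG protein level measured by immunoassay in the treated endothelial cultures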
In short: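 Primary human umbilical vein endothelial cells in the 3C system were exposed to chemical for 24 h, after which MIG was quantified by ELISA. Activity was fitted bidirectionally against DMSO as negative control and baseline.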

[8] = read-out: Matrix Metallopeptidase 1 (MMP1), MMP1 (gene 4312); test: BSK_BE3C_MMP1: BioMAP Diversity Plus: BE3C Assay for Matrix Metallopeptidase 1 (MMP1) Biomarker Activity (AID 2283024); conditions: primary human bronchial epithelial cells; actives raise or lower the signal
In short: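 Primary human bronchial epithelial cells were dosed with test chemicals, and MMP1 levels were measured by ELISA 24 h later. Data were fitted bidirectionally against DMSO as the negative control and activity baseline.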

[9] = BSK_3C_Vis: BioMAP Diversity Plus: 3C Assay for Morphology Visualization (AID 2283025); conditions: primary human endothelial cells (HUVEC);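 note: fitted both ways so gain or loss versus DMSO counts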
In short: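 Human umbilical vein endothelial cells in the 3C system were imaged by light microscopy 24 h after chemical dosing to record cell morphology. Activity was fitted bidirectionally against DMSO as negative control and baseline; the endpoint serves as a background control.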

[10] = read-out: Pselectin, SELP (gene 6403); test: BSK_4H_Pselectin: BioMAP Diversity Plus: 4H Assay for Pselectin Biomarker Activity (AID 2283026); conditions: primary human endothelial cells (HUVEC); actives raise or lower the signal
In short: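 Primary human umbilical vein endothelial cells were exposed to test chemical for 24 h, then cell-surface P-selectin was quantified by ELISA. Activity was fitted bidirectionally against DMSO as negative control and baseline.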

[11] = BSK_4H_SRB: Viability Assessment in the BioMAP Diversity Plus: 4H Assay (AID 2283027); conditions: primary human endothelial cells (HUVEC);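 note: cells exposed to compound for 24 h before staining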;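 for AC50: curves fitted both ways versus DMSO so AC50 may be loss or gain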
In short: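 Human umbilical vein endothelial cells, 24 h after chemical dosing; total protein measured by 0.1% sulforhodamine B staining after 10% TCA fixation, read at 560 nm. Bidirectional fitting against DMSO.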

[12] = BSK_BE3C_SRB: Viability Assessment in the BioMAP Diversity Plus: BE3C Assay (AID 2283028); conditions: primary human bronchial epithelial cells;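 for AC50: fitted both ways so AC50 may mark signal gain or loss versus DMSO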
In short: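 Cytotoxicity read-out: SRB (0.1%) staining of TCA-fixed (10%) human lung bronchial epithelial cells, absorbance 560 nm, 24 h post-dosing. Curves fitted both directions relative to DMSO.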

[13] = read-out: Thrombomodulin, THBD (gene 7056); test: BSK_3C_Thrombomodulin: BioMAP Diversity Plus: 3C Assay for Thrombomodulin Biomarker Activity (AID 2283029); conditions: primary human endothelial cells (HUVEC); actives raise or lower the signal
In short: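 Primary human umbilical vein endothelial cells (3C system) were exposed to chemical for 24 h, then thrombomodulin levels were measured by ELISA. Activity was fitted bidirectionally against the DMSO negative control as baseline.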

[14] = read-out: Urokinase-type plasminogen activator receptor (uPAR), PLAUR (gene 5329); test: BSK_4H_uPAR: BioMAP Diversity Plus: 4H Assay for Urokinase-type plasminogen activator receptor (uPAR) Biomarker Activity (AID 2283030); conditions: primary human endothelial cells (HUVEC); actives raise or lower the signal
In short: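 uPAR level read by ELISA on HUVEC cultures (BioMAP 4H) 24 h post-dosing, analyzed for gain or loss relative to DMSO. Parallel SRB staining assessed overt cytotoxicity.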

[15] = read-out: Human Leukocyte Antigen - DR isotype (HLADR), HLA-DRA (gene 3122); test: BSK_BE3C_HLADR: BioMAP Diversity Plus: BE3C Assay for Human Leukocyte Antigen - DR isotype (HLADR) Biomarker Activity (AID 2283032); conditions: primary human bronchial epithelial cells; actives raise or lower the signal
In short: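 Human primary bronchial epithelial cells in the BE3C system were exposed to chemicals for 24 h, after which HLA-DR levels were quantified by ELISA. Activity was fitted bidirectionally, gain or loss of signal, against DMSO as negative control and baseline.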

[16] = read-out: Vascular cell adhesion molecule 1 (VCAM1), VCAM1 (gene 7412); test: BSK_4H_VCAM1: BioMAP Diversity Plus: 4H Assay for Vascular cell adhesion molecule 1 (VCAM1) Biomarker Activity (AID 2283033); conditions: primary human endothelial cells (HUVEC); actives raise or lower the signal;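 for outcome: cell-surface VCAM-1 protein measured by ELISA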
In short: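 Primary human umbilical vein endothelial cells were exposed to chemicals for 24 h, after which VCAM-1 was quantified by ELISA. Responses were fitted bidirectionally against DMSO as negative control and activity baseline.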

[17] = read-out: Interferon-gamma inducible Protein 10 (IP10), CXCL10 (gene 3627); test: BSK_BE3C_IP10: BioMAP Diversity Plus: BE3C Assay for Interferon-gamma inducible Protein 10 (IP10) Biomarker Activity (AID 2283034); conditions: primary human bronchial epithelial cells; actives raise or lower the signal
In short: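 Human primary bronchial epithelial cells were exposed to chemicals for 24 hours, after which IP-10 levels were measured by ELISA. Data were fitted bidirectionally against DMSO, which served as the negative control and activity baseline.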

[18] = read-out: Vascular endothelial growth factor receptor 2 (Homo sapiens) (UniProt P35968); test: BSK_4H_VEGFRII: BioMAP Diversity Plus: 4H Assay for Vascular endothelial growth factor receptor 2 (VEGFR2) Biomarker Activity (AID 2283031); conditions: primary human endothelial cells (HUVEC); actives raise or lower the signal
In short: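 Measured by ELISA after 24 h of compound treatment: VEGFR2 on primary human umbilical vein endothelial cells, fitted in both directions relative to DMSO. Parallel cultures received SRB staining (560 nm) for overt cytotoxicity.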

[19] = BSK_3C_SRB: Viability Assessment in the BioMAP Diversity Plus: 3C Assay (AID 2283023); conditions: primary human endothelial cells (HUVEC);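 note: fitted both ways against DMSO so a hit may be signal rise or drop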
In short: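 Cytotoxicity readout in parallel HUVEC 3C cultures: after 24 h compound exposure, cells fixed with 10% TCA, stained with 0.1% SRB and read at 560 nm. Gain or loss relative to DMSO fitted.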

Sequence of E-selectin (Homo sapiens) (P16581 whole entry, looked up): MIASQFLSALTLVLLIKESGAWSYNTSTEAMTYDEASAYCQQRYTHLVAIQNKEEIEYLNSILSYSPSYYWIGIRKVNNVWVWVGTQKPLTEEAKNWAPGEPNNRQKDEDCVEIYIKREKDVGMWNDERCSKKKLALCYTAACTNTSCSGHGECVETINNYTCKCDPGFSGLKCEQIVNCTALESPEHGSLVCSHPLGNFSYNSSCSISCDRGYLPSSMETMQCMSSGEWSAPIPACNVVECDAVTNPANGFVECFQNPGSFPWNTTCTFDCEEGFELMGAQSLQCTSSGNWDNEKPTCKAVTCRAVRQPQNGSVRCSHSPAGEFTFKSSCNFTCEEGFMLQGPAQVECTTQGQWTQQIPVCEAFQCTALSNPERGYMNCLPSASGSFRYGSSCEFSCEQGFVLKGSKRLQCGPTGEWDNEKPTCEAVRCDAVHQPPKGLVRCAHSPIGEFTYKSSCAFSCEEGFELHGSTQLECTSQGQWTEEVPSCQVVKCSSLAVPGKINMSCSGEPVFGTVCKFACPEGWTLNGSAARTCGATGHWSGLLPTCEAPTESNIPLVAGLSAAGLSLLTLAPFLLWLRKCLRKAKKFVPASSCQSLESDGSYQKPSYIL

## Fc1ccc(C2(Cn3cncn3)OC2c2ccccc2Cl)cc1 (centres undefined)
[1]
  outcome: inactive

## CCC1(c2ccc(N)cc2)CCC(=O)NC1=O (centres undefined)
[1]
  outcome: inactive

## CCNc1nc(NC(C)(C)C)nc(SC)n1
[2]
  outcome: inactive
[3]
  outcome: inactive
[4]
  outcome: inactive
[5]
  outcome: inactive
[6]
  AC50: 20 µM (active)
[7]
  outcome: inactive
[1]
  outcome: inactive
[8]
  outcome: inactive
[9]
  outcome: inactive
[10]
  outcome: inactive
[11]
  outcome: inactive
[12]
  outcome: inactive
[13]
  outcome: inactive
[14]
  outcome: inactive
[15]
  outcome: inactive
[16]
  outcome: inactive
[17]
  outcome: inactive

## O=[N+]([O-])c1ccc(O)c([N+](=O)[O-])c1
[2]
  outcome: inactive
[3]
  outcome: inactive
[4]
  outcome: inactive
[5]
  outcome: inactive
[6]
  AC50: 28 µM (active)
[7]
  outcome: inactive
[8]
  outcome: inactive
[9]
  outcome: inactive
[10]
  outcome: inactive
[11]
  outcome: inactive
[12]
  outcome: inactive
[13]
  outcome: inactive
[14]
  outcome: inactive
[18]
  outcome: inactive
[15]
  outcome: inactive
[16]
  outcome: inactive
[17]
  AC50: 29.8 µM (active)

## Oc1cccc2cccnc12
[2]
  AC50: 20 µM (active)
[3]
  AC50: 5.35 µM (active)
[4]
  outcome: inactive
[5]
  outcome: inactive
[6]
  AC50: 4.97 µM (active)
[7]
  outcome: inactive
[1]
  outcome: inactive
[8]
  AC50: 2.73 µM (active)
[9]
  outcome: inactive
[10]
  AC50: 5.54 µM (active)
[11]
  outcome: inactive
[12]
  AC50: 4.3 µM (active)
[13]
  outcome: inactive
[14]
  outcome: inactive
[18]
  outcome: inactive
[15]
  AC50: 3.53 µM (active)
[16]
  AC50: 1.96 µM (active)
[17]
  AC50: 3.88 µM (active)

## O=c1[nH]c(=O)[nH]c(=O)[nH]1
[2]
  outcome: inactive
[3]
  outcome: inactive
[4]
  outcome: inactive
[5]
  outcome: inactive
[6]
  outcome: inactive
[7]
  outcome: inactive
[1]
  outcome: inactive
[8]
  outcome: inactive
[9]
  outcome: inactive
[10]
  outcome: inactive
[11]
  outcome: inactive
[12]
  outcome: inactive
[13]
  outcome: inactive
[14]
  outcome: inactive
[18]
  outcome: inactive
[15]
  outcome: inactive
[16]
  outcome: inactive
[17]
  outcome: inactive

## CC(=O)[O][Hg][c]1ccccc1
[2]
  AC50: 3.04 µM (active)
[3]
  AC50: 2.57 µM (active)
[4]
  AC50: 964 nM (active)
[5]
  AC50: 1.03 µM (active)
[6]
  AC50: 0.317 µM (active)
[7]
  AC50: 2.73 µM (active)
[19]
  AC50: 146 nM (active)
[8]
  AC50: 2.93 µM (active)
[9]
  AC50: 954 nM (active)
[10]
  AC50: 1.29 µM (active)
[11]
  AC50: 1.68 µM (active)
[12]
  AC50: 1.88 µM (active)
[13]
  AC50: 3.83 µM (active)
[14]
  AC50: 1.74 µM (active)
[15]
  AC50: 0.355 µM (active)
[16]
  AC50: 2.37 µM (active)
[17]
  AC50: 0.94 µM (active)
